Data: the supplement of paper PMC6555819

Columns and labels:
Assay in all cases: PBM binding z-score (relative to random genomic background probes); higher = stronger binding; sequences stand for … in GC…GCGATTGACAGCGTAGAATGAAGG
[1] = tested on: PPARg:RXRa DBDmut IVT, anti-RXR (DBD mutation: RXRa K156A/R161A, NR concentration 270 nM, RXRa partner concentration 90 nM)
Summary of the method: (§1)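 Each nuclear receptor dimer, without ligand, was incubated for 1 h on custom Agilent 4×180K protein-binding microarrays. Binding was detected with antibodies against each partner (one per run), and scanned fluorescence was regression-normalized. The binding z-scores are referenced to random human genomic background probes.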

[2] = tested on: PPARg:RXRa IVT, anti-PPARg (NR concentration 270 nM, RXRa partner concentration 90 nM)
Summary of the method: as §1

[3] = tested on: PPARg DBDmut:RXRa IVT, anti-PPARg (DBD mutation: PPARg1 K132A/R137A, NR concentration 270 nM, RXRa partner concentration 90 nM)
Summary of the method: as §1

[4] = tested on: PPARg DBDmut IVT, anti-PPARg (DBD mutation: PPARg1 K132A/R137A, NR concentration 270 nM)
Summary of the method: as §1

[5] = tested on: PPARg homodimer (NR concentration 180 nM)
Summary of the method: as §1

[6] = tested on: PXR:RXRa (NR concentration 270 nM, RXRa partner concentration 90 nM)
Summary of the method: as §1

[7] = tested on: PXR homodimer (NR concentration 270 nM)
Summary of the method: as §1

[8] = tested on: RARa:RXR (NR concentration 270 nM, RXRa partner concentration 90 nM)
Summary of the method: as §1

[9] = tested on: RARa homodimer (NR concentration 270 nM)
Summary of the method: as §1

[10] = tested on: RARb:RXRa (NR concentration 270 nM, RXRa partner concentration 90 nM)
Summary of the method: as §1

[11] = tested on: RARb homodimer (NR concentration 270 nM)
Summary of the method: as §1

[12] = tested on: RARg:RXRa (NR concentration 270 nM, RXRa partner concentration 90 nM)
Summary of the method: as §1

[13] = tested on: RARg homodimer (NR concentration 270 nM)
Summary of the method: as §1

[14] = tested on: RXRa DBDmut IVT, anti-RXR (DBD mutation: RXRa K156A/R161A, NR concentration 90 nM)
Summary of the method: as §1

[15] = tested on: RXRa homodimer (NR concentration 180 nM)
Summary of the method: as §1

[16] = tested on: THRa:RXRa (NR concentration 90 nM, RXRa partner concentration 90 nM)
Summary of the method: as §1

[17] = tested on: THRa homodimer (NR concentration 90 nM)
Summary of the method: as §1

[18] = tested on: VDR homodimer (NR concentration 270 nM)
Summary of the method: as §1

Sequence	PBM binding z-score [1]	PBM binding z-score [2]	PBM binding z-score [3]	PBM binding z-score [4]	PBM binding z-score [5]	PBM binding z-score [6]	PBM binding z-score [7]	PBM binding z-score [8]	PBM binding z-score [9]	PBM binding z-score [10]	PBM binding z-score [11]	PBM binding z-score [12]	PBM binding z-score [13]	PBM binding z-score [14]	PBM binding z-score [15]	PBM binding z-score [16]	PBM binding z-score [17]	PBM binding z-score [18]
TCATATAGGTAAACAGCTGAAAGTCCGTAAGTTA	3.93	2.25	1.07	0.733	0.646	0.928	0.555	1.19	0.977	0.471	0.0749	0.25	0.0863	1.64	0.623	0.172	-0.236	0.162
TCTGCTAGGACAGTTGGTCAGCTAACGAGCTGCC	0.464	0.0709	-0.543	-0.756	-1.29	-0.745	-1.05	-0.557	-1.03	0.346	-0.304	-0.493	-0.356	-0.0894	-0.639	-0.274	-0.784	-1.13
TCTTGTAGATCAATAGCGGTTAAGAAAGTGCGCT	1.73	0.605	-0.463	0.835	0.226	0.449	0.123	0.439	0.667	-0.0234	-0.0533	0.105	-0.0407	0.457	0.288	0.011	-0.478	0.0262
ACTAACAGGCCAAGTTTGGGTCACTCAAACAAAG	0.131	0.999	-0.122	0.374	0.38	0.912	-0.269	1.75	-0.388	2.11	2.55	2.88	2.24	0.278	0.882	2.73	1.26	0.351
ATATCTAGGTTACATCCGGGTCATTCAGGCTATG	7.39	7.41	3.31	3.16	2.49	3.62	3.73	3.4	1.99	2.63	3.15	3.37	2.49	1.4	2.78	3.94	3.37	3.63
TAGCCTAGGTAAGATCGGGCCAGTATACGCTATA	-0.504	-0.0138	-2.06	-1.02	-0.948	-0.638	-0.73	-0.261	-1.46	-1.22	-0.638	-0.26	-0.321	-1.17	-0.364	1.37	-0.927	-0.857
CGGACGAGGGCATGAGTTGATAGCAAATGCCGAT	1.74	0.979	-0.792	-1.58	-0.164	0.528	0.00329	0.284	0.0592	2.03	0.742	1.16	1.89	2.01	0.928	1.17	-0.188	1.46
ACTATTAGTTGAGACGAGGGCAACCGGTAGGTTG	0.0734	0.502	0.336	-0.0704	-0.0372	1.47	0.373	0.84	0.204	1.4	1.42	0.949	0.676	0.457	0.675	2.69	0.339	1.07
ACTAGCAGGACAAGTTTGGGTCACTCAAACAAAG	0.129	0.867	0.113	-0.22	0.596	0.911	-0.116	1.47	-0.279	1.7	2.28	1.51	1.55	0.164	0.931	2.62	1.42	0.216
AGAATGAGGGTAAGATCAGGGAAACAGAATACAT	2.28	1.71	1.14	0.818	0.587	0.216	0.539	0.611	1.07	0.741	0.584	0.474	0.611	0.212	0.321	1.54	0.43	0.304
ATCCCTAGGTAAAAGTTCAGTGAATCCCGAGGAT	-0.636	1.17	-0.0921	0.662	0.927	1.97	1.19	1.18	0.513	2.16	2.41	1.53	1.73	0.406	1.39	1.13	0.117	1.71
ATCGAAAGGTCGAAGGTAAGTATACCCACCCGAA	-0.0708	1.49	0.751	0.919	0.93	2.6	0.149	3.27	0.263	3.59	2.18	3.86	3.99	0.89	4.24	1.86	0.0677	0.843
TCATATAGGTCAACAGGTGAAAGTCCGTAAGTTA	7.13	7.59	3.03	1.96	3.88	3.49	1.08	4.84	2.3	4.83	4.07	6.14	6.02	2.48	5.39	2.94	0.969	1.41
ACCGAAAGGTCGAGGTGAGTATAGAGAAAGGGAA	0.771	2.17	0.276	0.807	1.13	2.31	0.286	3	0.981	4.17	2.81	4.28	4.43	0.832	4.35	2.94	0.707	0.402
